# Measurements taken from PubChem BioAssay (EPA / NIEHS).
# Records with an inconclusive call do not appear. Some structures have more than one record in an assay (separate samples or runs), and their calls can disagree. The source made the active and inactive calls. Rule for the calls: active = hit-call score of the fitted dose curve at least 0.9, where 1 is the maximum; inconclusive = response in the unintended direction; inactive = score below 0.9.
# Columns and labels:
# [1] = target: human Phosphoinositide 3-kinase alpha (PI3Ka), PIK3CA (gene 5290) (UniProt P42336); assay: NVS_ENZ_hPI3Ka: NovaScreen (NVS) Enzymatic Assay for human Phosphoinositide 3-kinase alpha (PI3Ka) (AID 2283196)
# human Phosphoinositide 3-kinase alpha (PI3Ka), PIK3CA (gene 5290), sequence (P42336 whole entry, looked up): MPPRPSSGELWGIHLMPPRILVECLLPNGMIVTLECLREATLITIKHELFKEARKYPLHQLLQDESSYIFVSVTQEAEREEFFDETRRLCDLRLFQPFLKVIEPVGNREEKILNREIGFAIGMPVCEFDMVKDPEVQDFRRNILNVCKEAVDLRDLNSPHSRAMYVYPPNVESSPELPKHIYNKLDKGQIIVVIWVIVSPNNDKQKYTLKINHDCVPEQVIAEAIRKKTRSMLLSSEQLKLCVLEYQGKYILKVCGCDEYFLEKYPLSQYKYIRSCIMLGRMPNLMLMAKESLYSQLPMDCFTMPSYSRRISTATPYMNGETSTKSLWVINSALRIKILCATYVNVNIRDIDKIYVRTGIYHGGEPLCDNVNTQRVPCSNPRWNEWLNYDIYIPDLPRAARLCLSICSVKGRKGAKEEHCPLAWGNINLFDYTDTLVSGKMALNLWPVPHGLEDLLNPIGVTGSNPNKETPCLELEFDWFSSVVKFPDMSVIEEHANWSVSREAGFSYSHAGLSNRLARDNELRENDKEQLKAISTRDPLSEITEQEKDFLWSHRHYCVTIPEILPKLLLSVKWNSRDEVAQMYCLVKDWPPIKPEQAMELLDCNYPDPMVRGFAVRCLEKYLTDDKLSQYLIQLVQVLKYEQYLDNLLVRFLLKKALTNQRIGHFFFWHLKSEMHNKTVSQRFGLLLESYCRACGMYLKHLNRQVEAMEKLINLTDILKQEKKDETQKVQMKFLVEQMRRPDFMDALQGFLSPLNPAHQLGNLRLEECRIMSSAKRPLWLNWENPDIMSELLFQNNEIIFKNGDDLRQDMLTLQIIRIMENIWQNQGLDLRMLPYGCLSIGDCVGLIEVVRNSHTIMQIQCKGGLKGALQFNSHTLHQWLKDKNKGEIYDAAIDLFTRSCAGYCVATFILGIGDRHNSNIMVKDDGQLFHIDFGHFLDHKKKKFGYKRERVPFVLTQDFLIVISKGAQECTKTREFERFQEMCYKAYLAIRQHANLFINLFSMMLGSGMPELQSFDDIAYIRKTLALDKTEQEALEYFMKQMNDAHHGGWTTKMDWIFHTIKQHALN
# How it was run: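 Chemicals were first screened at 25 uM in duplicate, then hits were run as concentration series up to 50 uM. Enzyme activity was measured by fluorescence after mobility-shift separation, with loss of signal relative to DMSO taken as activity.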
# [2] = target: human Matrix Metalloproteinase-9 (MMP9), MMP9 (gene 4318) (UniProt P14780); assay: NVS_ENZ_hMMP9: NovaScreen (NVS) Enzymatic Assay for human Matrix Metalloproteinase-9 (MMP9) (AID 2283190);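 note: cell-free recombinant MMP9 protease activity read by fluorescent substrate signal; active means inhibition seen as loss of fluorescence signal versus DMSO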
# human Matrix Metalloproteinase-9 (MMP9), MMP9 (gene 4318), sequence (P14780 whole entry, looked up): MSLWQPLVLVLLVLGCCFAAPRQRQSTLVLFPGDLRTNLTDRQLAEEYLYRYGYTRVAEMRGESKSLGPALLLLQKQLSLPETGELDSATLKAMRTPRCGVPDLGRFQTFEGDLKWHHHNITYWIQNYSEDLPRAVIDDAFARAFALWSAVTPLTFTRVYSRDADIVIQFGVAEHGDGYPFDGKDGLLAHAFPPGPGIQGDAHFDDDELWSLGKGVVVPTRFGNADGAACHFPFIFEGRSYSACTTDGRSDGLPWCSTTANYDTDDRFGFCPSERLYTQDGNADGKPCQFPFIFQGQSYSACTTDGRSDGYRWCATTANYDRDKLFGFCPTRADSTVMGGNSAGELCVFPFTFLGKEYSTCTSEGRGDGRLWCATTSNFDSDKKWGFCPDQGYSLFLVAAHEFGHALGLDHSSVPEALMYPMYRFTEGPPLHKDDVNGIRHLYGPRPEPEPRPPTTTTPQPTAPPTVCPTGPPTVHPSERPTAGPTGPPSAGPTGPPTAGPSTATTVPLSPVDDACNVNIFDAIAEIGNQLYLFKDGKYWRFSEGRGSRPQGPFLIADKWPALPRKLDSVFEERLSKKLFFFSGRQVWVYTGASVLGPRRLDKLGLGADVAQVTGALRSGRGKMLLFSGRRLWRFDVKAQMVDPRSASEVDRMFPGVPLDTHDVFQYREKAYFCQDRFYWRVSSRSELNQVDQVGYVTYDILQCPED
# How it was run: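 Inhibition was scored as loss of fluorescence signal against DMSO controls. The recombinant protease was exposed to chemicals for 1 hour before reading; initial testing used 25 uM in duplicate.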
# [3] = target: human Phosphodiesterase 10 (PDE10), PDE10A (gene 10846) (UniProt Q9Y233); assay: NVS_ENZ_hPDE10: NovaScreen (NVS) Enzymatic Assay for human Phosphodiesterase 10 (PDE10) (AID 2283195)
# human Phosphodiesterase 10 (PDE10), PDE10A (gene 10846), sequence (Q9Y233 whole entry, looked up): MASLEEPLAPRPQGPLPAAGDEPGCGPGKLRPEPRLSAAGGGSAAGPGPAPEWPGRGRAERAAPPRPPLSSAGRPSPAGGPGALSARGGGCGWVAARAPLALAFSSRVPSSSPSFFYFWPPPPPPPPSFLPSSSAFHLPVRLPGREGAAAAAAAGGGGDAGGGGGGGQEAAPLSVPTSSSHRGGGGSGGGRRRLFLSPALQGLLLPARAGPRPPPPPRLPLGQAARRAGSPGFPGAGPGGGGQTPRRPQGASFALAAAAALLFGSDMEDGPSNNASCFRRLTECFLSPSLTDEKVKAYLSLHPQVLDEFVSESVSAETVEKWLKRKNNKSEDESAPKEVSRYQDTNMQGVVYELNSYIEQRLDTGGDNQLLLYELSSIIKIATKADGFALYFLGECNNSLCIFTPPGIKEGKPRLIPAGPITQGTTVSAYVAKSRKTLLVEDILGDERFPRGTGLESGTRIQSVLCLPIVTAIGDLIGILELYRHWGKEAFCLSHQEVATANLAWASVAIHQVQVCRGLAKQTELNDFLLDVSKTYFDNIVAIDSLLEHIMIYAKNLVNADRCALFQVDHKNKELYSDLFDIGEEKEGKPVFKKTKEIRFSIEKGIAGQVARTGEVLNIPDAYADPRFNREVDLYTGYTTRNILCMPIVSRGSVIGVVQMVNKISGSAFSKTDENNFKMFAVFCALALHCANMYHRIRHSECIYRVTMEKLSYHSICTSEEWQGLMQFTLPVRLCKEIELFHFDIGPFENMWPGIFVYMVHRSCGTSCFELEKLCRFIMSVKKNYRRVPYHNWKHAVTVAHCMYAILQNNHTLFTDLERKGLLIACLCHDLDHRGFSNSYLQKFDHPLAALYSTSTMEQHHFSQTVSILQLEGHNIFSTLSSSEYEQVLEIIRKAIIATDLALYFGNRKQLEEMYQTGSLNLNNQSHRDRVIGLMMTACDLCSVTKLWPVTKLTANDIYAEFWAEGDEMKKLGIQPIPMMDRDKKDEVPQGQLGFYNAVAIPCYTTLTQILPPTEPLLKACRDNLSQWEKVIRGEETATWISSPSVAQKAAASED
# How it was run: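 Readout is fluorescence intensity following electrophoretic mobility-shift separation, 1 h after dosing of isolated PDE10A protein. Hits meeting a preset threshold at 25 uM went to concentration series (max 50 uM), analysed relative to DMSO.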
# [4] = target: Collagenase 3 (Homo sapiens) (UniProt P45452); assay: NVS_ENZ_hMMP13: NovaScreen (NVS) Enzymatic Assay for human Matrix Metalloproteinase-13 (MMP13) (AID 2283182)
# How it was run: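 Recombinant MMP13 cleaving fluorescent substrate, cell-free, measured 1 h after dosing. Primary duplicate screen at 25 uM; actives tested in concentration-response up to 50 uM; loss of signal relative to DMSO.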
# [5] = target: human Matrix Metalloproteinase-2 (MMP2), MMP2 (gene 4313) (UniProt P08253); assay: NVS_ENZ_hMMP2: NovaScreen (NVS) Enzymatic Assay for human Matrix Metalloproteinase-2 (MMP2) (AID 2283184)
# human Matrix Metalloproteinase-2 (MMP2), MMP2 (gene 4313), sequence (P08253 whole entry, looked up): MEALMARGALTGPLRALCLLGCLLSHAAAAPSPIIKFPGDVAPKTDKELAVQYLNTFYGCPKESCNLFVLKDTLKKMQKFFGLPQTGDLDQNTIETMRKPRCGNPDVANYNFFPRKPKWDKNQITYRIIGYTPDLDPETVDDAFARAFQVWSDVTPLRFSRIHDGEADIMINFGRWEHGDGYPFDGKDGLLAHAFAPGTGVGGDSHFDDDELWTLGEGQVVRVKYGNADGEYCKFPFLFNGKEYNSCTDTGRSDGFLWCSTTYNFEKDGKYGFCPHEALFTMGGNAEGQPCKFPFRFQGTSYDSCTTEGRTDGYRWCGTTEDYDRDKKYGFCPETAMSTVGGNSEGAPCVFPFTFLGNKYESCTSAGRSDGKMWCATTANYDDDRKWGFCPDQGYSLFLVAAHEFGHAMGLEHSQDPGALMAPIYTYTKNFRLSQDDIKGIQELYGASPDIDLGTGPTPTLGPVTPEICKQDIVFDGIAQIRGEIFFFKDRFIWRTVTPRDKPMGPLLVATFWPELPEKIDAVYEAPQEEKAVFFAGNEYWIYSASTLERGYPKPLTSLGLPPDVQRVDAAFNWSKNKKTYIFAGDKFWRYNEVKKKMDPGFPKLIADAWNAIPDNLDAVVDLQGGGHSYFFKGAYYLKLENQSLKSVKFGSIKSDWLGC
# How it was run: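 Compounds first screened in duplicate at a single 25 uM, with actives followed up in concentration series. Recombinant human MMP2 cleaves a fluorogenic substrate; fluorescence taken at 1 h, inhibition fitted relative to DMSO.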
# [6] = target: human p21 Activated Kinase 4 (PAK4), PAK4 (gene 10298) (UniProt O96013); assay: NVS_ENZ_hPAK4: NovaScreen (NVS) Enzymatic Assay for human p21 Activated Kinase 4 (PAK4) (AID 2283189)
# human p21 Activated Kinase 4 (PAK4), PAK4 (gene 10298), sequence (O96013 whole entry, looked up): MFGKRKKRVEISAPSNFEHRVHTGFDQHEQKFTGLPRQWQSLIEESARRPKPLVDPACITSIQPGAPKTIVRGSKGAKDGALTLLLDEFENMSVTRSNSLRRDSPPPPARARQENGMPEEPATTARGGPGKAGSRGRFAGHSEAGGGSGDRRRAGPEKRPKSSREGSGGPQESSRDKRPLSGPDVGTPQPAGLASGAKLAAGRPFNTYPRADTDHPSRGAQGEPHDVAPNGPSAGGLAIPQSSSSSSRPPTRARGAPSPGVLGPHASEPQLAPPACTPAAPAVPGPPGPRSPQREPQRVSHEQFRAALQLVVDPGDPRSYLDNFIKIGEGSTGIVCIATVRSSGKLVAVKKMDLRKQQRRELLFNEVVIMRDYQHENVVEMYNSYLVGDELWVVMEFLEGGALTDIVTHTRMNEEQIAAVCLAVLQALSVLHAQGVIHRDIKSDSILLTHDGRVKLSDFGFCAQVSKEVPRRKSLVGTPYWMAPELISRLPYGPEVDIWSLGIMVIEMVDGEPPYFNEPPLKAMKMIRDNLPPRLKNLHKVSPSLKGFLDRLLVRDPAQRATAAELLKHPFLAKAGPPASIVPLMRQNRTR
# How it was run: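 Extracted PAK4 enzyme activity read by fluorescence with mobility-shift separation 1 h after chemical addition. Duplicate single-concentration screen at 25 uM, DMSO as negative control.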
# [7] = target: human Matrix Metalloproteinase-3 (MMP3), MMP3 (gene 4314) (UniProt P08254); assay: NVS_ENZ_hMMP3: NovaScreen (NVS) Enzymatic Assay for human Matrix Metalloproteinase-3 (MMP3) (AID 2283185)
# human Matrix Metalloproteinase-3 (MMP3), MMP3 (gene 4314), sequence (P08254 whole entry, looked up): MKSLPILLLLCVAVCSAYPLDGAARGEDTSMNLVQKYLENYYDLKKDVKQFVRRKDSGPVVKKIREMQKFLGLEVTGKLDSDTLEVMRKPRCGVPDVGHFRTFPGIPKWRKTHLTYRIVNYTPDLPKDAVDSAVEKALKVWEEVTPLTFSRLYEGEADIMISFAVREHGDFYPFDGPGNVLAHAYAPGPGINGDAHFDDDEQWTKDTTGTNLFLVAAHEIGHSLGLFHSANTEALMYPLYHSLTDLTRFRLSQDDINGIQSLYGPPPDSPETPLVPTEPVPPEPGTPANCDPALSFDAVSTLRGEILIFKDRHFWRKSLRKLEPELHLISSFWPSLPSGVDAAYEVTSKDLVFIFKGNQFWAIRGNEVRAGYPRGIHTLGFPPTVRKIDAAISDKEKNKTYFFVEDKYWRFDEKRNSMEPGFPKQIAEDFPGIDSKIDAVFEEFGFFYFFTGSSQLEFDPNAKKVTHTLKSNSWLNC
# How it was run: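 Fluorescent substrate turnover by recombinant MMP3 read after 1 h, signal loss scored against DMSO. Compounds first run in duplicate at 25 uM single dose, then actives confirmed by concentration series.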
# [8] = target: human Matrix Metalloproteinase-7 (MMP7), MMP7 (gene 4316) (UniProt P09237); assay: NVS_ENZ_hMMP7: NovaScreen (NVS) Enzymatic Assay for human Matrix Metalloproteinase-7 (MMP7) (AID 2283183)
# human Matrix Metalloproteinase-7 (MMP7), MMP7 (gene 4316), sequence (P09237 whole entry, looked up): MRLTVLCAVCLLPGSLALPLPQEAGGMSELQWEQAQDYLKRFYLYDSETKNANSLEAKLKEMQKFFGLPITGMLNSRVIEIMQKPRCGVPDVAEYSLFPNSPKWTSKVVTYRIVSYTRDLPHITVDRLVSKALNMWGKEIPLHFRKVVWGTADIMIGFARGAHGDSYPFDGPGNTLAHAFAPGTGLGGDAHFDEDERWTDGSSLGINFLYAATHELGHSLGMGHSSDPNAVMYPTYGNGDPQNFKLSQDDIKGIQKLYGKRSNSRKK
# How it was run: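 Compounds first tested at 25 uM in duplicate, then at up to 50 uM in concentration series if active. Protease activity measured by fluorescence intensity 1 h after dosing, with fitting relative to DMSO.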
# [9] = target: human Phosphodiesterase 4A1 (PDE4A1), PDE4A (gene 5141) (UniProt P27815); assay: NVS_ENZ_hPDE4A1: NovaScreen (NVS) Enzymatic Assay for human Phosphodiesterase 4A1 (PDE4A1) (AID 2283191)
# How it was run: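 Fluorescent substrate turnover by recombinant PDE4A1 read after 1 h by mobility-shift separation. Primary duplicate screen at 25 uM; hits retested in concentration series with a 50 uM maximum, relative to DMSO.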
# [10] = target: human Phosphodiesterase 5 (PDE5), PDE5A (gene 8654) (UniProt O76074); assay: NVS_ENZ_hPDE5: NovaScreen (NVS) Enzymatic Assay for human Phosphodiesterase 5 (PDE5) (AID 2283194)
# How it was run: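 Screening began in duplicate at 25 uM, with actives taken into concentration-response. Enzyme activity of recombinant PDE5 toward its substrate was measured at 1 h by fluorescence mobility-shift detection, relative to DMSO controls.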
smiles,measurement,setting,value
CCNc1nc(NC(C)(C)C)nc(SC)n1,outcome,[1],inactive
Clc1ccc(C2(Cn3cncn3)CC(Br)CO2)c(Cl)c1 (centres undefined),outcome,[2],inactive
O=C(OC1CCCCC1)c1ccccc1C(=O)OC1CCCCC1,AC50,[2],1.86 µM (active)
ClCCBr,outcome,[3],inactive
same,AC50,[1],0.383 µM (active)
CN(C)P(=O)(N(C)C)N(C)C,AC50,[2],6.94 µM (active)
ClC1=C(Cl)[C@]2(Cl)[C@@H]3[C@@H](Cl)[C@@H](Cl)C[C@@H]3[C@@]1(Cl)C2(Cl)Cl,outcome,[3],inactive
ClC1=C(Cl)[C@]2(Cl)[C@H]3[C@H]([C@H]4C=C[C@H]3C4)[C@@]1(Cl)C2(Cl)Cl,AC50,[2],102 µM (active)
Nc1cccc(Cl)c1,AC50,[2],0.226 µM (active)
O=C(Cl)c1ccc(Cl)cc1,outcome,[3],inactive
COc1cc(-c2ccc(N)c(OC)c2)ccc1N,AC50,[4],17.9 µM (active)
same,AC50,[5],7.86 µM (active)
same,AC50,[2],15.7 µM (active)
same,outcome,[2],inactive
Nc1ccc(-c2ccc(N)c(Cl)c2)cc1Cl,AC50,[2],0.597 µM (active)
same,outcome,[1],inactive
CC(C)(OO)c1ccccc1,outcome,[6],inactive
O=C(O)C(F)(F)C(F)(F)C(F)(F)C(F)(F)C(F)(F)C(F)(F)C(F)(F)C(F)(F)C(F)(F)C(F)(F)F,AC50,[4],23.3 µM (active)
same,AC50,[5],21.9 µM (active)
same,AC50,[7],10.3 µM (active)
CCOC(=O)/C=C(C)/C=C/C[C@@H](C)CCCC(C)C,outcome,[2],inactive
COP(=S)(OC)Oc1cc(Cl)c(Cl)cc1Cl,outcome,[1],inactive
CCCCC(CC)CO[N+](=O)[O-] (centres undefined),outcome,[3],inactive
O=C1C2(Cl)C3(Cl)C4(Cl)C(Cl)(Cl)C5(Cl)C3(Cl)C1(Cl)C5(Cl)C24Cl (centres undefined),AC50,[8],5.85 µM (active)
C(=NC1CCCCC1)=NC1CCCCC1,outcome,[1],inactive
CCN1CCC2(CC1)COc1cc3c(cc12)N(C(=O)c1ccc(-c2ccc(-c4nnc(C)o4)cc2C)cc1)CC3,AC50,[2],4.37 µM (active)
same,AC50,[9],10.2 µM (active)
same,outcome,[10],inactive
Cc1ccccc1N,outcome,[1],inactive
C[C@]12CCC(=O)C[C@@H]1CC[C@@H]1[C@@H]2CC[C@]2(C)[C@@H](O)CC[C@@H]12,outcome,[6],inactive
O=[N+]([O-])c1ccc2c3c(cccc13)CC2,outcome,[1],inactive
CC(Br)C(=O)O (centres undefined),outcome,[3],inactive
NC(=S)Nc1ccccc1,AC50,[2],29.4 µM (active)
COc1cccc(C=O)c1,outcome,[3],inactive
CC(C)(C)CC(C)(C)c1ccc(O)cc1,outcome,[10],inactive
CC(C)c1ccc(CO)cc1,outcome,[3],inactive
Nc1ncc([N+](=O)[O-])s1,outcome,[3],inactive
CN(CCCC(=O)c1cccnc1)N=O,outcome,[3],inactive
Nc1cccc2ccccc12,AC50,[3],9.86 µM (active)
Nc1ccc(Cl)cc1C(=O)c1ccccc1,outcome,[3],inactive
CC(C)C1CCC(Cc2ccc(Cl)cc2)C1(O)Cn1cncn1 (centres undefined),outcome,[1],inactive
O=Cc1cccc(Oc2ccccc2)c1,outcome,[3],inactive
CC(=O)[O][Hg][c]1ccccc1,outcome,[10],inactive
COP(=S)(OC)Oc1c(Cl)cc(C)cc1Cl,outcome,[1],inactive
